Assay outcomes (PubChem)
An excerpt weighted towards active compounds, which were near 1.6% of everything screened.
PLAP act: activators of human placental alkaline phosphatase | purified PLAP enzyme, luminescent substrate read-out; hits give high values | activation fold at 20 µM | 96,000 compounds, 1.2% hits; in the data active means activation fold above about 2
Target sequence (P05187 whole entry, looked up): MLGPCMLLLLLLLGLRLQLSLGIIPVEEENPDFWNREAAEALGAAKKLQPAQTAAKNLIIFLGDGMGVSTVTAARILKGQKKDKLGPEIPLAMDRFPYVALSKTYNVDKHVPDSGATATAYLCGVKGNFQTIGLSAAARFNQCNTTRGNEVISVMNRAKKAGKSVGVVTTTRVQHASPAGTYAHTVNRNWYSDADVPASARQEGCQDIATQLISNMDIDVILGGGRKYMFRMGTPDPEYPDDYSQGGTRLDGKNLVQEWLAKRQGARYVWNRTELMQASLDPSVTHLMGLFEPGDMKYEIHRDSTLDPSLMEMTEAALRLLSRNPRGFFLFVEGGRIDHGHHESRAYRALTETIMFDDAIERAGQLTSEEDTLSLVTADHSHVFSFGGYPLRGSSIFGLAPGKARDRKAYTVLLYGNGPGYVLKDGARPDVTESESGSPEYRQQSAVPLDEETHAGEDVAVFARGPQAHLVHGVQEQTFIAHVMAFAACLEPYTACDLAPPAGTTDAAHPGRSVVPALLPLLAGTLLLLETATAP
LYP inh 2: blocks human PTPN22 phosphatase activity; Q9Y2R2; recombinant LYP catalytic domain, DiFMUP fluorescence; inhibition, % at 2 µM; 96,000 compounds, 0.21% hits;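 active means inhibition at 2 µM at or above a set limit, the screen mean plus 3 SD, cut at about 24% in these data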
MT1-MMP txn act: activates MT1-MMP transcription; HT1080 MT1-MMP promoter luciferase reporter, luminescence, overnight; hits give high values; activation factor at 10 µM; 86,000 compounds, 0.16% hits;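 active means activation factor of at least 2 for MT1-MMP transcription at 10 µM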
TNAP act DEA: activates human TNAP at intermediate phosphate acceptor concentration | activation factor at 20 µM | P05186 | 64,000 tested, under 10 active | purified TNAP, CDP-star luminescence, 100 mM DEA, 30 min; hits give high values; scale: 0 levamisole-inhibited, 1 vehicle-only enzyme | AID 813;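 active means activation factor of at least 2 at 20 µM, relative to controls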
PTPN22 act: increases human PTPN22 phosphatase activity; Q9Y2R2; recombinant LYP, DiFMUP fluorescence; 0 = plate median, 100 = signal doubled; activation, % at 2 µM; 96,000 compounds, 0.11% hits; AID 697;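 active means activation at 2 µM above a set limit, the mean plus 5 SD, cut at about 37% in these data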
Hits are given with their value.

Screening COC(=O)[C@@]1(Cc2ccccc2)[C@H]2c3cc(C(=O)N4CCCC4)n(Cc4ccccn4)c3C[C@H]2CN1C(=O)c1ccccc1 returned MT1-MMP txn act inactive.
`O=C(NNc1nc2ccccc2s1)c1ccccc1F` gave PLAP act 2.3, LYP inh 2 inactive and PTPN22 act inactive.
`CCCCOc1ccc(CSc2ncn[nH]2)cc1` gave PLAP act 2.3, LYP inh 2 inactive, MT1-MMP txn act inactive, TNAP act DEA inactive and PTPN22 act inactive.
N#CC(c1ccccc1)(c1ncc(C(F)(F)F)cc1Cl)N1CCOCC1 (stereo not drawn) was read as PLAP act inactive, LYP inh 2 inactive and PTPN22 act inactive.
Cc1ccc(C(=O)Nc2ccc3cn[nH]c3c2)cc1S(=O)(=O)N1CCCCC1 was read as PLAP act inactive, LYP inh 2 inactive, MT1-MMP txn act 2.1 and PTPN22 act inactive.
`C=CCn1cc(/C=N\NC(=O)c2cc3c(ccc4ccccc43)o2)c2ccccc21` gave PLAP act inactive, LYP inh 2 inactive and PTPN22 act inactive.
`Cc1sc2nc(CN3CCCC3)nc(N3CCC(C(N)=O)CC3)c2c1C` gave PLAP act 2, LYP inh 2 inactive, MT1-MMP txn act inactive and PTPN22 act inactive.
For CCCc1cc(NCCN2CCOCC2)n2c(nc3ccccc32)c1C#N the results were MT1-MMP txn act inactive and TNAP act DEA inactive.
CC(CCc1ccccc1)NC(=O)CSc1nc(N)cc(N)n1 (stereo not drawn) was read as PLAP act inactive, LYP inh 2 inactive, MT1-MMP txn act inactive, TNAP act DEA inactive and PTPN22 act inactive.
For Cc1nn(C(C)C(=O)NNC(=S)Nc2ccc(Cl)cc2)c(C)c1[N+](=O)[O-] (stereo not drawn) the results were PLAP act 2.4, LYP inh 2 inactive and PTPN22 act inactive.
N#CC(c1cccc(C(F)(F)F)c1)(c1ncc(C(F)(F)F)cc1Cl)N1CCOCC1 (stereo not drawn) was read as PLAP act inactive, LYP inh 2 40 and PTPN22 act inactive.
O=C(O)c1cc(-c2ccccn2)n[nH]1 was read as PLAP act 2.5, LYP inh 2 inactive, MT1-MMP txn act inactive, TNAP act DEA inactive and PTPN22 act inactive.
O=C(NCc1ccco1)c1cccs1 was read as PLAP act inactive, LYP inh 2 inactive, MT1-MMP txn act inactive, TNAP act DEA inactive and PTPN22 act inactive.
CCCOc1cccc(-c2cc(C(=O)NNC(=S)NCC)c3ccccc3n2)c1 was read as PLAP act 2.2, LYP inh 2 inactive and PTPN22 act inactive.
c1ccc(CN2CCN(c3nc(NCc4ccco4)c4ccccc4n3)CC2)cc1 was read as PLAP act 2, LYP inh 2 inactive and PTPN22 act inactive.
Screening COc1cccc2[nH]c3c(N4CCN(Cc5ccc6c(c5)OCO6)CC4)ncnc3c12 returned PLAP act 2.1, LYP inh 2 inactive, MT1-MMP txn act inactive, TNAP act DEA inactive and PTPN22 act inactive.
For CCOC(=O)C1=C(C)N(CCCC(=O)O)C(=O)NC1c1ccc2c(c1)OCO2 (stereo not drawn) the results were MT1-MMP txn act inactive.
Screening CCC(C(=O)NC1CCCC1)N(Cc1ccc2c(c1)OCO2)C(=O)c1snc(C(N)=O)c1N (stereo not drawn) returned PLAP act inactive, LYP inh 2 inactive, MT1-MMP txn act inactive, TNAP act DEA inactive and PTPN22 act inactive.
Cc1ccc(NC(=S)NNC(=O)c2cn(C)nc2C)cc1 was read as PLAP act 2.3, LYP inh 2 inactive and PTPN22 act inactive.
`CCOc1ccc(N2C(=O)CS/C2=C(\C(Cl)=C(Cl)Cl)[N+](=O)[O-])cc1` gave PLAP act inactive, LYP inh 2 26, MT1-MMP txn act inactive and PTPN22 act inactive.
`COc1ccc(-n2c(COc3ccc4ccccc4c3)nnc2SCC(=O)NCc2ccco2)cc1` gave PLAP act 2, LYP inh 2 inactive, MT1-MMP txn act inactive and PTPN22 act inactive.
COC(=O)COc1ccc(S(=O)(=O)N2CCc3ccccc3C2)cc1C was read as PLAP act inactive, LYP inh 2 inactive, MT1-MMP txn act inactive and PTPN22 act inactive.
For CCn1c(SCC(=O)Nc2oc(-c3ccccc3)c(-c3ccccc3)c2C#N)nnc1-c1cc(OC)cc(OC)c1 the results were PLAP act 2.2, LYP inh 2 inactive, MT1-MMP txn act inactive and PTPN22 act inactive.
For NS(=O)(=O)c1ccc(CCNC(=O)c2ccc(S(=O)(=O)N3CCCCC3)cc2)cc1 the results were PLAP act 2, LYP inh 2 inactive and PTPN22 act inactive.
For S=c1[nH]nc(-c2ccncc2)n1Cc1ccccc1 the results were PLAP act 2, LYP inh 2 inactive, MT1-MMP txn act inactive, TNAP act DEA inactive and PTPN22 act inactive.
For COC(=O)c1ccc(C)c(NS(=O)(=O)c2ccc(OC)cc2)c1 the results were PLAP act inactive, LYP inh 2 inactive, TNAP act DEA inactive and PTPN22 act inactive.
`COC(=O)c1ccc(C(NC(=O)OCc2ccccc2)/C(C)=C/[C@@H](C)C(=O)NCCc2c[nH]c3ccc(OC)cc23)cc1` (stereo partly drawn) gave MT1-MMP txn act inactive.
Cc1cc(C)nc(Nc2n[nH]c(-c3ccccc3Br)n2)n1 was read as PLAP act inactive, LYP inh 2 inactive, MT1-MMP txn act inactive, TNAP act DEA inactive and PTPN22 act inactive.
`O=C(O)C[CH2][Ge](=[O])[O][Ge](=[O])[CH2]CC(=O)O` gave MT1-MMP txn act inactive.
CCN(c1ccccc1)S(=O)(=O)c1ccc(N)c(OC)c1 was read as PLAP act inactive, LYP inh 2 inactive, MT1-MMP txn act inactive and PTPN22 act inactive.
Screening Cc1cc2nc(CCN(C(=S)NCC(C)C)C3CCCC3)[nH]c2cc1C returned PLAP act 2.4, LYP inh 2 inactive and PTPN22 act inactive.
Screening Cc1ccccc1-n1c(CSC(=N)N)nc2ccccc2c1=O returned PLAP act 2.3, LYP inh 2 inactive and PTPN22 act inactive.
`CCOc1ccc(N2C(=O)CS/C2=N/NC(=O)COc2ccc3ccccc3c2)cc1` gave PLAP act inactive, LYP inh 2 inactive and PTPN22 act inactive.
C(=C\CSc1ncn[nH]1)/CSc1ncn[nH]1 was read as PLAP act 2.7, LYP inh 2 inactive, MT1-MMP txn act inactive, TNAP act DEA inactive and PTPN22 act inactive.
`CCNC(=S)NNC(=O)c1csc2ccccc12` gave PLAP act inactive, LYP inh 2 inactive and PTPN22 act inactive.
`O=C(NCc1nc2ccccc2[nH]1)[C@H]1C[C@@H]1[C@H](NP(=O)(c1ccccc1)c1ccccc1)c1ccccc1` gave MT1-MMP txn act inactive.
`C/C(=N\NC(=O)C1CCCN(S(=O)(=O)c2ccccc2)C1)c1ccccn1` (stereo not drawn) gave PLAP act 2, LYP inh 2 inactive and PTPN22 act inactive.
Cc1nnc2sc(-c3ccc(NC(=O)c4cccnc4)cc3)nn12 was read as LYP inh 2 inactive, MT1-MMP txn act inactive, TNAP act DEA inactive and PTPN22 act inactive.
